This note sets out measurements from PubChem BioAssay (NCI).

Some test systems named below: EKVX NSCLC; SN12C renal; UO-31 renal; TK-10 renal; ACHN renal; CAKI-1 renal; A498 renal; CCRF-CEM leukemia; MOLT-4 leukemia; SR leukemia; RPMI-8226 leukemia; OVCAR-5 ovarian; OVCAR-4 ovarian; SK-OV-3 ovarian; IGROV1 ovarian; OVCAR-3 ovarian; HS 578T breast; NCI/ADR-RES ovarian; T-47D breast; OVCAR-8 ovarian.
Common to all, as to experiment: NCI-60 one-dose screen, 48 h (100 = growth as untreated, 0 = no growth, -100 = all killed)
Conditions in all cases: 10 µM unless noted

Compounds without any hit were thinned out: in the full panel of roughly 83,000, 20% have a hit.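 The test compound was applied at a single concentration to cells in 96-well plates for 48 hours, and percent growth was recorded.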 Unmarked numbers belong to inactive results. The source made the active and inactive calls. The calls were made as follows: active = growth percent below 10; inactive = the rest.

Regarding `CC(C)(C)Nc1nc2c(OCCc3ccccc3)cccn2c1-c1ccccc1Cl`, the growth is 6.5% (active) in the experiment on EKVX NSCLC; 0.779% (active) with SN12C renal; -14% (active) in the experiment with UO-31 renal; 10.6% in the experiment with TK-10 renal; 4.1% (active) in the experiment with ACHN renal; -6.8% (active) with CAKI-1 renal. Also, the growth was -23% (active) in the experiment on A498 renal; 1.24% (active) in the experiment on CCRF-CEM leukemia; -21.5% (active) with MOLT-4 leukemia; -14.6% (active) with SR leukemia; -25.8% (active) with RPMI-8226 leukemia; 10.9% in the experiment on OVCAR-5 ovarian. Besides, the growth with OVCAR-4 ovarian is 13.5%; in the experiment on SK-OV-3 ovarian it was -22.7% (active); with IGROV1 ovarian it was 5.74% (active); in the experiment with OVCAR-3 ovarian, 8.2% (active); in the experiment with HS 578T breast, -1.74% (active); in the experiment with NCI/ADR-RES ovarian, 5.82% (active). Besides, in the experiment with T-47D breast, the growth was 10.3%.

On to `CCOC(=O)c1c(Nc2ccccc2)nn2c(N)c(C#N)c(-c3ccc(F)cc3)nc12`, for which the growth is 83.1% with EKVX NSCLC; 95.9% in the experiment on SN12C renal; 78.9% in the experiment on UO-31 renal; 109% in the experiment on TK-10 renal; 81.6% in the experiment with ACHN renal; 91.2% in the experiment with CAKI-1 renal. Besides, the growth is 68% in the experiment with CCRF-CEM leukemia; 46% in the experiment on MOLT-4 leukemia; 65% in the experiment on SR leukemia; 70.4% in the experiment on RPMI-8226 leukemia; 97.4% with OVCAR-8 ovarian; 108% in the experiment with OVCAR-5 ovarian. The growth in the experiment on OVCAR-4 ovarian is 87%; in the experiment with SK-OV-3 ovarian, 93.2%; in the experiment with IGROV1 ovarian, 93.1%; in the experiment on OVCAR-3 ovarian, 110%; with HS 578T breast, 79.6%; with NCI/ADR-RES ovarian, 97.4%. Besides, the growth with T-47D breast is 64.6%.

For `NS(=O)(=O)c1cccc(Nc2nc(SCC(=O)c3ccc(Cl)cc3)nc3ccccc23)c1`, the growth with EKVX NSCLC was 77.4%; in the experiment on SN12C renal, 63.4%; with UO-31 renal, 84.2%; in the experiment on TK-10 renal, 123%; in the experiment with ACHN renal, 77.6%; in the experiment with CAKI-1 renal, 62.3%. For the same compound, the growth with A498 renal is 85.2%; in the experiment on CCRF-CEM leukemia, 85.7%; in the experiment on MOLT-4 leukemia, 82.8%; in the experiment with SR leukemia, 59.2%; in the experiment on RPMI-8226 leukemia it was 65.4%; in the experiment on OVCAR-5 ovarian it was 116%. The growth in the experiment on OVCAR-4 ovarian was 22.5%; in the experiment with SK-OV-3 ovarian it was 103%; with IGROV1 ovarian, 76.3%; in the experiment on OVCAR-3 ovarian it was 85.8%; in the experiment with HS 578T breast, 43.5%; in the experiment with NCI/ADR-RES ovarian, 91.1%. Moreover, the growth with T-47D breast was 63.3%.

For `COc1cc(/C=C/C(=O)c2ccc(F)cc2)ccc1Oc1nc(NCCO)nc(N2CCOCC2)n1`, the growth with EKVX NSCLC is 82.8%; with SN12C renal it was 84.6%; in the experiment with UO-31 renal, 61.2%; with TK-10 renal it was 146%; with ACHN renal, 70.9%; with CAKI-1 renal it was 71.9%. Further, the growth in the experiment on CCRF-CEM leukemia was 4.33% (active); with MOLT-4 leukemia, 6.59% (active); with SR leukemia, -0.24% (active); with RPMI-8226 leukemia it was -1.38% (active); in the experiment with OVCAR-8 ovarian it was 86.1%; in the experiment on OVCAR-5 ovarian, 98.8%. For the same compound, the growth was 88.4% with OVCAR-4 ovarian; 113% in the experiment with SK-OV-3 ovarian; 70.6% with IGROV1 ovarian; 98.8% in the experiment with OVCAR-3 ovarian; 83.8% in the experiment on HS 578T breast; 78.9% in the experiment on NCI/ADR-RES ovarian. The growth with T-47D breast is 96.5%.

Take `Fc1ccc(-c2cc3nc(C(Cl)Cl)nc(-c4ccccc4)n3n2)cc1`: the growth was 1.49% (active) with EKVX NSCLC; 52% in the experiment with SN12C renal; 3.9% (active) with UO-31 renal; -23.9% (active) with TK-10 renal; -27.2% (active) in the experiment on ACHN renal; -17.5% (active) in the experiment on CAKI-1 renal. For the same compound, the growth with A498 renal was -59.9% (active); with CCRF-CEM leukemia it was 55.7%; with MOLT-4 leukemia it was 23.6%; in the experiment on SR leukemia it was 3.78% (active); with RPMI-8226 leukemia it was -16.1% (active); in the experiment on OVCAR-5 ovarian, -20.3% (active). The growth in the experiment with OVCAR-4 ovarian is -16.9% (active); in the experiment on SK-OV-3 ovarian, -18.6% (active); in the experiment with IGROV1 ovarian, 46.5%; in the experiment on OVCAR-3 ovarian, -43.1% (active); in the experiment on HS 578T breast, -18% (active); in the experiment with NCI/ADR-RES ovarian it was 10.6%. Also, in the experiment with T-47D breast, the growth is 22.1%.

As for `C#Cc1nc(C2=C(C)/C(=N/OCc3ccccc3)CC2)cs1`, the growth in the experiment with EKVX NSCLC was 19.4%; in the experiment on SN12C renal it was 66.6%; with UO-31 renal it was -93.8% (active); with TK-10 renal, 158%; with ACHN renal, 0.823% (active); in the experiment on CAKI-1 renal it was -20.1% (active). Also, the growth is -30.2% (active) with CCRF-CEM leukemia; 60.7% in the experiment on MOLT-4 leukemia; -52.4% (active) in the experiment with SR leukemia; -44.1% (active) in the experiment on RPMI-8226 leukemia; 21.2% with OVCAR-8 ovarian; 54.6% in the experiment with OVCAR-5 ovarian. Also, the growth is 16.7% in the experiment on OVCAR-4 ovarian; -22.3% (active) in the experiment on SK-OV-3 ovarian; -68.3% (active) in the experiment with IGROV1 ovarian; 74.2% in the experiment on OVCAR-3 ovarian; 70.9% with HS 578T breast; -3.32% (active) in the experiment on NCI/ADR-RES ovarian. Further, the growth with T-47D breast is 67.5%.
